ERG-DNA inh – qHTS for Small Molecule Inhibitors of the ERG Ets/DNA interaction; Transcriptional regulator ERG (Homo sapiens), P11308; fluorescence polarization, His-ERG Ets domain / labelled DNA; Potency, µM (doses to about 76.9 µM), for inactives: at the highest dose FP activity, negative = inhibition, most hits filed as inhibitors; actives 0.028% (n = 370,000); active = well fitted inhibition curve with a large enough effect in the polarisation, with a control signal flat; inconclusive = small, poorly fitted or top-dose-only effect, or effect the other way, or a change in a side signal; inactive = no such curve, though single readings can be large or run the other way; the % refers to the polarisation;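 also: polarization taken with two DNA probes labelled with fluorescein and Texas red; % of control where 0% means no effect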
Target sequence (P11308 whole entry, looked up, the tested form may be a part): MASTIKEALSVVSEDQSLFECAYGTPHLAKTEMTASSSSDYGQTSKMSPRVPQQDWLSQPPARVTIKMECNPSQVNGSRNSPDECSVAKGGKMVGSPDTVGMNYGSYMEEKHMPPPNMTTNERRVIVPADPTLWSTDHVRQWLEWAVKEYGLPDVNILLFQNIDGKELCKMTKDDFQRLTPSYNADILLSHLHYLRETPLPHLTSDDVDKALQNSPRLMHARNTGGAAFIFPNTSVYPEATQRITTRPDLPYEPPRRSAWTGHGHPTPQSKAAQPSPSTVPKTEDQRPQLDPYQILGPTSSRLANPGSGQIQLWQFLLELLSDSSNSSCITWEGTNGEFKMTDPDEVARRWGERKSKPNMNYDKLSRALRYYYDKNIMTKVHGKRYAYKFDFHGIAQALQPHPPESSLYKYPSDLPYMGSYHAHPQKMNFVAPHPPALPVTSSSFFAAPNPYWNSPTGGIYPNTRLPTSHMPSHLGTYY
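His-tagged ERG Ets domain (1 uM in the protein solution; 300mM KCl, 50mM Tris-HCl, 1mM EDTA, 1mM DTT, pH 7.5) received compound, then a probe mix of 5 nM fluorescein-DNA and 100nM Texas-615-DNA. Fluorescence polarization was read for both dyes.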
GCN5L2 inh – qHTS Assay for Inhibitors of GCN5L2; GCN5L2 HAT assay, ThioGlo1 CoA-SH fluorescence; Potency, µM (doses to about 58.9 µM), inactives show at the top dose activity change, negative = inhibition, usual class: inhibitors; actives 0.21% (n = 390,000); AID 504327, 2011; also: % is scaled to controls: 0 for no effect and ±100 for the full control effect
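qHTS, 1536-well. 20nM enzyme, pH 7.5 HEPES/EDTA/Tween-20 buffer; 15 min compound preinc., RT. Start: 75uM H3(1-25), 70uM AcCoA, 50uM ThioGlo1. Read Ex340/Em540 at t=0 (autofluorescence flag) and t=20 min.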
ASM inhibitor – Inhibitors of Secretory Acid Sphingomyelinase (S-ASM): qHTS; Sphingomyelin phosphodiesterase (Homo sapiens), P17405; Potency, µM (series often up to 57.5 µM), for inactives: at the highest dose activity change, negative = inhibition, most hits filed as inhibitors; actives 0.006% (n = 340,000); placental ASM, HMU-PC fluorogenic substrate, 60 min
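Human placenta-derived ASM enzyme was preincubated with compound for 10 minutes at room temperature, then given fluorogenic substrate HMU-PC0 (9 uM final) for 60 minutes at 37 °C; a pH 10 stop preceded fluorescence reading at Ex 386/Em 447 nm.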
A-T KAP1 phos – qHTS Assay for Identifying a Potential Treatment of Ataxia-Telangiectasia | F2112 A-T fibroblasts, KAP-1 phosphorylation AlphaLISA; neocarzinostatin DNA damage 30 min before lysis | Potency, µM (doses to about 57.5 µM), inactives show top-dose activation, most hits filed as activators | actives 0.19% (n = 320,000) | AID 485349, 2010; also: % of control where 0% means no effect; nearly all actives have a fitted effect of over 45% in size
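hTERT-immortalized A-T patient fibroblasts (F2112), 500 cells/well in OPTI-MEM, 1% FBS, got compounds for 60 min, then NCS for 30 min at 37C. Lysates were then assayed for phospho-KAP-1 by AlphaLISA (anti-pKAP1 donor, anti-KAP1 acceptor beads), 6 hr at 25C.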
p53 reactivation – qHTS assay for re-activators of p53 using a Luc reporter. AID 504706, 2011. Potency, µM (highest dose often 92.2 µM), inactives show top-dose activity change, positive = activation, actives largely listed as activators. actives 0.063% (n = 320,000). H1299 p53-A138V BP100-luciferase reporter, luminescence, 24 h; also: % of control where 0% means no effect; nearly all actives have a fitted effect of over 45% in size
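p53-null H1299 cells stably carrying temperature-sensitive p53-A138V and a BP100-luciferase reporter were pinned with compounds (4-point, 1:5 series) and held 24 hrs at 37 deg C. Luminescence was read 10 min after detection reagent.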
Tb PFK inh-1 – qHTS Assay to Find Inhibitors of T. brucei phosphofructokinase; T. brucei PFK, ADP-Glo luminescence; Potency, µM (doses to about 57.5 µM), for inactives: top-dose activity, negative = inhibition, actives largely listed as inhibitors; actives 0.17% (n = 330,000); AID 485367, 2010;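 also: 0% = uninhibited 1x PFK enzyme wells and -100% = no-enzyme wells; nearly all actives have a fitted effect of over 60% in size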
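ADP-Glo luminescence quantified ADP after 45 min at room temperature, with 1.25 nM T. brucei PFK, 0.1 mM ATP and 0.5 mM fructose-6-phosphate in pH 8.0 TEA buffer. qHTS titrations up to 57 µM; curves classified by quality.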
TbPFK ATP – Tb PFK orthogonal confirmatory assay using ATP depletion (Kinase-Glo Plus) as an alternative measure of Tb PFK activity: Hit Validation; shares compounds with Tb PFK inh-1; Tb PFK enzyme, ATP depletion, Kinase-Glo Plus luminescence; Potency, µM (titrated, usually from 57.5 µM), for the others: at the top dose inhibition; actives 47% (n = 1,100); AID 504636, 2011; calls by dose curve; also: nearly all actives have a fitted effect of over 60% in size
Tb PFK inh-2 – Inhibitors of T. brucei phosphofructokinase: Hit Validation; purified T. brucei PFK, ADP-Glo luminescence, 45 min; shares compounds with Tb PFK inh-1; actives 41% (n = 1,100); Potency, µM (top dose mostly 57.5 µM), for the others: top-dose activity change, negative = inhibition, usual class: inhibitors;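 also: plate controls were full PFK enzyme control for no effect and no enzyme control for full effect; nearly all actives have a fitted effect of over 60% in size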
The depositor's hits bear a star; ? = inconclusive; · = no result shown; [ ] = remark or other dose. Hits are enriched below; roughly 0.55% of the tested compounds scored in any of these assays. Unless noted, calls follow the shape of the dose curve; as a rule, active = well fitted curve in the direction sought with a large enough effect; inconclusive = small, poorly fitted or top-dose-only effect, or another doubt; inactive = no such curve, though single readings can be large; an effect the other way counts as inactive or inconclusive. Potency is read from the fitted curve at half-maximal effect.

SMILES	ERG-DNA inh	GCN5L2 inh	ASM inhibitor	A-T KAP1 phos	p53 reactivation	Tb PFK inh-1	TbPFK ATP	Tb PFK inh-2
CSc1nc(=S)c2[nH]c(=S)[nH]c2[nH]1	-4%	3.2µM*	-5%	1%	5%	?	5.4µM*	19µM*
O=C(N/N=C/c1ccco1)C1COc2ccccc2O1 (configuration not stated)	-5%	-3%	2%	0%	21%	?	?	?
CC(C)NC(=O)N1CCCC2(CCN(C(=O)Oc3ccccc3)CC2)C1	·	0%	·	·	·	·	·	·
O=[N+]([O-])c1cc([As](=O)(O)c2ccc(O)c([N+](=O)[O-])c2)ccc1O	1%	-4%	-2%	-1%	-2%	8%	·	·
CC(=O)c1c(C)nc(-c2ccc(Cl)cc2)nc1N=CN(C)C	6%	-8%	-3%	·	?	2.7µM*	9.5µM*	12µM*
CC(=O)c1c(C)nc(-c2ccc(Cl)cc2)nc1N	13%	8%	-7%	5%	7%	?	?	?
COc1ccc(NC(=O)N2CC3(CCN(C(=O)Oc4ccccc4)CC3)C2)cc1	·	0%	·	·	·	·	·	·
COc1ccc(O)c2c(=O)c3c(OC)cc4c(c3oc12)C1C=COC1O4 (configuration not stated)	-5%	-15%	-6%	-2%	3%	-4%	·	·
C=CCn1c(=O)[nH]c2cc(C(=O)N3CCN(c4ccc(C(C)=O)cc4)CC3)ccc2c1=O	6%	-10%	-1%	1%	0%	?	?	?
COc1ccc2c(CCN)c[nH]c2c1	-2%	-6%	5%	·	3%	0%	·	·
O=C1Nc2ccccc2N(O)N1c1ccc(Cl)c(Cl)c1	9%	-4%	-4%	-2%	-4%	11µM*	?	-15%
Cc1cc(C)n2nc3nc(N4CCCCC4)nc(-c4ccco4)c3c2n1	-3%	-8%	103%	17%	2%	?	9%	-2%
Cc1ccc(-c2c[n+](Cc3cccc(Cl)c3)c3n2CCC3)cc1	-10%	-18%	-2%	3%	-4%	?	?	?
NC(=O)N/N=C1\c2ccccc2-c2c(C(N)=O)cccc21	-6%	-5%	-16%	-14%	-2%	?	11%	-4%
COc1cc(O)c2c(=O)c3c(O)ccc(O)c3oc2c1	-4%	-9%	-4%	-6%	3%	?	?	?
Cc1ccc(NCc2ccc(O)c3ncccc23)cc1	8%	-15%	-1%	-4%	2%	?	18%	-11%
CC(C)CNC(=O)c1cccc(NC(=O)c2ccc(Cl)c([N+](=O)[O-])c2)c1	·	-8%	-8%	-8%	2%	24µM*	11µM*	21µM*
COCCNC(=O)/C(C#N)=C/c1ccc(O)cc1	6%	-12%	6%	21%	12%	?	-22%	?
CCN(CC)c1ccc(/C=C2/C(=O)NC(=O)N(CC3CCCO3)C2=O)cc1 (configuration not stated)	-5%	-18%	1%	-5%	0%	-6%	·	·
Cc1ccc(C(=O)CSc2nnc(CNc3ccc(F)cc3)o2)cc1	10%	-2%	2%	0%	0%	17µM*	?	24µM*
O=c1c(O)c(-c2ccc(O)c(O)c2)oc2cc(O)cc(O)c12	?	-17%	-3%	-6%	?	?	·	·
CC(C)C[C@H](NC(=O)[C@H](Cc1ccccc1)NC(=O)CNC(=O)[C@@H](NC(=O)[C@@H](N)Cc1ccc(O)cc1)[C@H](C)O)C(=O)N[C@H](C(=O)O)[C@H](C)O	·	-11%	·	·	·	·	·	·
CCC(Sc1ccccc1)C(=O)OC1CC2CCC(C1)N2C (configuration not stated)	·	-8%	·	·	·	·	·	·
CCOC(=O)C(SP(=S)(OC)OC)c1ccccc1 (configuration not stated)	·	-20%	·	·	·	·	·	·
Cc1cccc(N2CCN(C(=O)Cn3sc4nc(C)cc(C)c4c3=O)CC2C)c1 (configuration not stated)	-13%	?	-2%	10%	-6%	15µM*	2%	-6%
SMILES	ERG-DNA inh	GCN5L2 inh	ASM inhibitor	A-T KAP1 phos	p53 reactivation	Tb PFK inh-1	TbPFK ATP	Tb PFK inh-2
O=C1Nc2cc(Cl)c(Cl)cc2N(O)N1c1ccc(Cl)c(Cl)c1	·	-12%	12%	5%	-5%	13µM*	11%	-15%
C=C(C)C(=O)Nc1cccc(C2=NOC3(C2)C[C@@H](C(N)=O)N(C(=O)CC(c2ccccc2)c2ccccc2)C3)c1 (some centres not stated)	3%	-8%	1%	13%	-3%	30µM*	1.5µM*	?
CC(C)c1ccc2c(c1O)CCC1C3=C(CC[C@]21C)C(=O)OC3 (some centres not stated)	·	-6%	·	·	·	·	·	·
CC1OC(O[C@@H]2C(O)CC(O[C@@H]3C(O)C[C@@H](OC4CC[C@]5(C)[C@H](CC[C@H]6[C@@H]5CC[C@]5(C)C(C7=CC(=O)OC7)C(O)C[C@@]65O)C4)OC3C)OC2C)CC(O)C1O (some centres not stated)	·	5%	·	·	·	·	·	·
Cc1cc(C)nc(NS(=O)(=O)c2ccc(NC(=O)c3cc(=O)c4ccccc4o3)cc2)n1	-8%	-9%	15%	-2%	-10%	?	-27%	?
CC(=O)N1CCN(c2ccc(NC(=O)c3ccc(Cl)c([N+](=O)[O-])c3)cc2)CC1	1%	1%	-4%	-6%	-1%	?	?	30µM*
Cc1ccc(NC(=O)Cn2sc3nc(C)cc(C)c3c2=O)c(Cl)c1	-1%	28µM*	-7%	-7%	-11%	11µM*	?	6µM*
C[C@@H]1O[C@H](C[N+](C)(C)C)C[C@@H]1O	·	-4%	·	·	·	·	·	·

High-throughput results deposited in PubChem BioAssay by National Center for Advancing Translational Sciences (NCATS).
